Here are results for 91 molecules from PubChem BioAssay AID818 (SRMLSC, 2007).

Out of some 140,000 compounds screened, about 2,100 (1.5%) were called active. The entries come from a sample that favours actives as a whole. Unmarked numbers belong to inactive results.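 The calls were made as follows: active = viability at or under a set limit, the compound median less 4 SD (cut at about 6% in these data); inactive = the rest.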

This assay can be described thus: primary screen for growth suppressors in beta-catenin knockout HCT116 cells (colon tumor, human) (AID 818).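 Also: 0% = Hyamine 1622 control at 20 µM and 100% = untreated cell control.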 The note with it: CellTiter-Glo, 60 h, at 10 µM, hits give low values. For orientation: Cellular ATP, detected with luciferase, serves as a proxy for viable cell number.
Turning to `CCCC(NS(=O)(=O)c1ccc(OC)cc1)C(=O)O` (stereo unspecified), the viability was 92.4%.

Regarding `S=C1SCN(CCN2CCOCC2)CN1Cc1ccccc1`, the viability was 20.5%.

For `N#CCSc1nc2ccccc2c(=O)n1-c1ccccc1`, the viability is 101%.

For the molecule `CC(C)(C)c1nnc(N/N=C/c2ccc(O)cc2)n(N)c1=O`, the viability was 90.8%.

In the case of `NC1=NC(=O)S/C1=C\c1ccc(O)cc1`, the viability is 78.6%.

Turning to `CCOc1ccc(NC(=O)CCC(=O)n2nc(C)cc2C)cc1`, the viability is 96.2%.

For `CCC(=O)Nc1ccc(C(=O)Nc2ccc3c(c2)C(=O)N(CC2CCCO2)C3=O)cc1` (stereo unspecified), the viability is 93.3%.

Turning to `COC(=O)/C(=C1\Oc2ccc(C(C)(C)C)cc2S1)C(F)(F)F`, the viability is 102%.

On to `CN(C)S(=O)(=O)c1cccc(NC(=S)N/N=C/C(=O)c2ccccc2)c1`, for which the viability is 6.06% (active).

Consider `CSc1nc2ccccc2cc1/C=C(\C#N)c1ccc(Cl)cc1Cl`, for which the viability is 4.22% (active).

For the molecule `COc1cccc(NC(=S)NCc2ccco2)c1`, the viability is 96.7%.

As for `CCc1nccn1S(=O)(=O)c1cccc([N+](=O)[O-])c1`, the viability is 96.5%.

For the molecule `CCOC(=O)C1=C(C)N=c2s/c(=C\C(=O)OC)c(=O)n2C1c1ccc(OC)cc1` (stereo unspecified), the viability was 98.8%.

As to `COc1ccc(C/C(C)=N/NC(=O)c2ccncc2)cc1`, the viability is 91.1%.

Take `O=C(Nc1cn(-c2ccccc2)nc1-c1ccccc1)c1ccccc1`: the viability was 82%.

Regarding `CN=C1S/C(=C\c2ccc(Sc3ccc(Cl)cc3)o2)C(=O)N1C`, the viability was 96.9%.

In the case of `Cc1ccc2c(c1)C(c1ccccc1)N(C(=O)c1ccc(S(=O)(=O)N3CCOCC3)cc1)CC(=O)N2` (stereo unspecified), the viability was 94.9%.

`CCc1ccc(-c2nn(-c3ccccc3)cc2CSC(=N)N)cc1`: the viability is 1.57% (active).

Take `CCOc1cc(N2CCOCC2)c(OCC)cc1NC(=O)COc1cccc2cccnc12`: the viability is 4.29% (active).

For `C/C(=N\N1CCN(Cc2ccc(C)cc2)CC1)c1ccco1`, the viability is 99.1%.

For `COc1cccc2sc(NNC(=O)c3nc4ccccc4s3)nc12`, the viability is 14.9%.

With `COC(=O)CN1C(C)=Nc2ccc(Br)cc2C1c1ccccc1` (stereo unspecified), the viability was 0.76% (active).

On to `CC(=O)Nc1ccc(SCC(=O)Nc2ccccc2Oc2ccccc2)cc1`, for which the viability was 86.2%.

For the molecule `Cn1cc(/C=C/c2nc3ccccc3c(=O)n2-c2cccc([N+](=O)[O-])c2)c2ccccc21`, the viability was 66.3%.

Take `OC(CNCC1CCCO1)Cn1c2ccc(Br)cc2c2cc(Br)ccc21` (stereo unspecified): the viability is 1.48% (active).

For the molecule `COc1ccccc1NC(=O)CCCc1c[nH]c2ccccc12`, the viability was 101%.

With `Cc1cccc(OCC(=O)NC(=S)Nc2ccccc2N2CCOCC2)c1`, the viability was 98.4%.

`Fc1ccccc1/C=C1\CCCC2=C1Nc1ncnn1C2c1ccccc1F` (stereo unspecified): the viability is 4.91% (active).

Consider `CCn1c(/C=C/c2ccc([N+](=O)[O-])o2)nc2ccccc2c1=O`, for which the viability is 2.56% (active).

In the case of `COc1ccc(C2COC(=O)C2=N)c(NC(=O)c2ccccc2)c1` (stereo unspecified), the viability was 79.1%.

As for `CC1(c2ccccc2)CC(C)(C)N(C(=O)c2cc([N+](=O)[O-])cc([N+](=O)[O-])c2)c2ccccc21` (stereo unspecified), the viability was 69%.

With `CCOC(=O)NN1C(=O)c2ccccc2NC1c1cccc(O)c1` (stereo unspecified), the viability is 106%.

`CCOC(=O)C1=C(C)NC(=S)NC1c1cccs1` (stereo unspecified): the viability was 84.5%.

`O=C(NCc1ccccc1Cl)C1CCC(CNc2c(N3CCCCC3)c(=O)c2=O)CC1` (stereo unspecified): the viability was 98.7%.

In the case of `Cc1ccc(-c2csc(NC(=O)c3cccs3)n2)cc1`, the viability was 95.5%.

Consider `O=C(NCc1ccc(Cl)c(Cl)c1)c1cccnc1`, for which the viability was 92.2%.

As for `Cc1ccc2[nH]cc(CCNC(=O)c3ccc([N+](=O)[O-])cc3)c2c1`, the viability is 106%.

On to `O=C(CC(=O)Nc1ccc(Cl)c(Cl)c1)N/N=C/c1ccc(O)cc1`, for which the viability was 81%.

With `COC(=O)c1sccc1NC(=O)COc1ccc(Cl)cc1`, the viability is 68.7%.

In the case of `CCc1nnc(NC(=O)/C=C/c2ccc(C)o2)s1`, the viability was 97.8%.

Turning to `C=CCc1cccc2cc(C(=O)OCC)c(=O)oc12`, the viability is 97.7%.

Turning to `CCN(CC)CCNCc1ccc(OCc2ccc(Cl)nc2)c(OC)c1`, the viability is 96.9%.

Take `OCCCN1c2ccccc2Nc2nnc(-c3ccccc3)cc21`: the viability was 46.3%.

In the case of `Fc1ccc2c(c1)C(c1cccnc1)=NNC(c1cccs1)=N2`, the viability is 40.4%.

As to `CCC(C)NCCOCCOc1ccc(Br)cc1C` (stereo unspecified), the viability was 70.2%.

As for `Cc1ccc(NC(=O)c2oc(=O)c3ccccc3c2-c2ccccc2)c(C)c1`, the viability is 38.7%.

For the molecule `N=c1n(CCc2ccccc2)c2ccccc2n1Cc1ccccc1F`, the viability was 3.71% (active).

`COc1ccc(-n2c(=S)[nH]c3sc4c(c3c2=O)CCc2ccccc2-4)cc1`: the viability is 81%.

Regarding `Cc1cc(Br)ccc1NC(=O)C1CCCO1` (stereo unspecified), the viability is 96.2%.

As for `CC(C)(C)NC(=O)C(=O)NCc1ccncc1`, the viability was 98.5%.

As for `CCCn1nc(NS(=O)(=O)c2ccccc2)c2cc3cc(C)ccc3nc21`, the viability is 91.5%.

As to `CCCCN1C(=O)c2ccc(C(=O)Nc3ccc(S(=O)(=O)N(C)C)cc3)cc2C1=O`, the viability was 93.3%.

With `Cc1cc(C)c(C#N)c(SCC(=O)NN2CC(=O)N(c3ccccc3F)CC2=O)n1`, the viability is 99.8%.

For the molecule `O=C(Cc1cccc2ccccc12)NCCC1=CCCCC1`, the viability was 85.5%.

With `CSc1nc(C)cc(SC(C(C)=O)C(=O)Nc2ccccc2)n1` (stereo unspecified), the viability was 88.4%.

For `CCCOc1ccc(C(=O)C(CCC(CNCC)C(=O)c2ccc(OCCC)cc2)CNCC)cc1` (stereo unspecified), the viability was 0.87% (active).

Turning to `N#Cc1cccc(NC(=O)COC(=O)c2ccccc2C(=O)c2ccc(Cl)c([N+](=O)[O-])c2)c1`, the viability was 3.2% (active).

In the case of `CCCCCCc1cc2cc(-c3nnc(-c4ccccc4)o3)c(=O)oc2cc1O`, the viability is 1.64% (active).

As to `CN(Cc1ccccc1)Cc1ccccc1F`, the viability is 83%.

With `CCOc1ccc(Br)cc1S(=O)(=O)Nc1cccc(S(=O)(=O)N(CC)CC)c1`, the viability is 96.4%.

`Cn1cc([N+](=O)[O-])c(C(=O)Nc2cnn(Cc3ccc(F)cc3)c2)n1`: the viability was 8.14%.

On to `Cc1cccc(-n2c(C)cc(/C=N\NC(=O)c3cccs3)c2C)c1`, for which the viability is 60.6%.

As for `C/C(O)=C\c1nc(=O)c2c(C)cc(C)nc2n1-c1ccccc1`, the viability is 2.41% (active).

Turning to `COc1ccc(C(=O)O/N=C(\N)Cc2ccc(Cl)cc2Cl)cc1OC`, the viability was 79.8%.

Consider `Cc1ccc(C)c(NC(CC(=O)c2ccccc2)C(=O)OCC(=O)c2cccs2)c1` (stereo unspecified), for which the viability was 86.5%.

Regarding `COc1cc(NS(=O)(=O)c2ccccc2)ccc1-n1nc(C)cc1C`, the viability is 101%.

With `O=C(CC1NCCNC1=O)Nc1cc(Cl)cc(Cl)c1` (stereo unspecified), the viability is 87.8%.

For `COc1cccc(/C=N/NC(=O)CNC(=O)c2ccc(S(=O)(=O)N3CCOCC3)cc2)c1OC`, the viability was 90.8%.

In the case of `CCOC(=O)CN(Cc1ccc(OC)c(OC)c1)S(=O)(=O)c1ccc(OC)cc1`, the viability is 91.4%.

For the molecule `O=C1NC(=Nc2ccc(Cl)cc2)SC1Cc1cccc(Cl)c1Cl` (stereo unspecified), the viability was 101%.

Turning to `O=C(/C=C/c1ccccc1)c1ccoc1`, the viability is 10.1%.

`C=CCn1c(SCC(N)=O)nnc1-c1cc2c(s1)CCC(CC)C2` (stereo unspecified): the viability is 91.1%.

On to `COCCCNC(=S)NC(=O)c1ccc([N+](=O)[O-])cc1`, for which the viability is 95.7%.

On to `CC(C)(C)CC(C)(C)NCC(O)COCCOc1ccc(Br)cc1` (stereo unspecified), for which the viability was 1.6% (active).

With `CCC(C(=O)OCCN(CC)CC)c1ccccc1` (stereo unspecified), the viability was 106%.

On to `O=c1[nH]n(-c2cccc(Cl)c2)c2ncccc12`, for which the viability is 85.9%.

`N#C/C(=C(/O)COC(=O)COc1ccc(Cl)cc1)c1nc2ccccc2[nH]1`: the viability was 5.63% (active).

For `O=[N+]([O-])c1ccc(N/N=C2/CCCCC2c2ccccn2)c([N+](=O)[O-])c1` (stereo unspecified), the viability was 79.6%.

For `O=C(/C=C/c1ccc(Cl)cc1Cl)c1cccnc1`, the viability was 0.88% (active).

For `COc1ccc(/C=C(/NC(=O)c2ccc(C)cc2)c2nc3ccccc3[nH]2)cc1OC`, the viability is 87.3%.

With `CCOc1ccc(C(=O)Nc2nccs2)cc1[N+](=O)[O-]`, the viability was 94%.

For the molecule `O=C(NC1CCN(Cc2ccccc2)CC1)c1c(F)cccc1F`, the viability was 93.9%.

In the case of `COc1ccc(OC(C)C(=O)NCCc2nc3ccccc3[nH]2)cc1` (stereo unspecified), the viability was 99.8%.

With `CC[C@H]1CN2CCc3cc(OC)c(OC)cc3[C@@H]2C[C@@H]1C[C@H]1NCCc2cc(OC)c(OC)cc21`, the viability was 4.12% (active).

Consider `Cc1c(Cl)c([N+](=O)[O-])nn1CCCC(=O)Nc1cc(Cl)ccc1Cl`, for which the viability was 91.2%.

For the molecule `O=C(Cn1nnc(-c2ccccc2)n1)N/N=C/c1ccc(-c2ccc(Cl)cc2)o1`, the viability was 80.7%.

`C=CCOc1c(Br)cc(/C=N\n2nnnc2N)cc1OC`: the viability is 85.3%.

Take `O=C(Cc1ccc(Cl)c(Cl)c1)Nc1ccc(SC(F)F)cc1`: the viability was 35.8%.

For the molecule `COc1cccc(/C=N/NC(=O)c2cccc([N+](=O)[O-])c2)c1OS(=O)(=O)c1ccc(C)cc1`, the viability was 80.7%.

As for `Cn1cc([N+](=O)[O-])c(C(=O)Nc2ccc3c(c2)OCCO3)n1`, the viability is 5.15% (active).

On to `CC(C)C(=O)Nc1cccc(NC(=O)c2ccc([N+](=O)[O-])cc2Cl)c1`, for which the viability was 96%.

Usually viability stands for a read-out of living cells in per cent, often relative to untreated cells.
